Tau FP inhib: qHTS for Inhibitors of Tau Fibril Formation, Fluorescence Polarization | Microtubule-associated protein tau (Homo sapiens), P10636 | K18 P301L tau heparin fibrillization, Alexa594 FP, 6 h | actives 0.39% (n = 280,000) | Potency, µM (doses to about 57.7 µM), inactives show at the top dose activity, negative = inhibition, usual class: inhibitors; note: nearly all actives have a fitted effect of over 55% in size
Target sequence (P10636 561-689 P618L limits assumed): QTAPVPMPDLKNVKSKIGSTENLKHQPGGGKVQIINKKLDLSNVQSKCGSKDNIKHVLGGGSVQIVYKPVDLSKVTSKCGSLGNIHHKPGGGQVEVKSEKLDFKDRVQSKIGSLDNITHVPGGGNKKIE
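FP of Alexa 594-tau after heparin (20 uM) induction. Substrate: human K18 P301L, 15 uM unlabeled, 0.24 uM labeled. Buffer 100 mM sodium acetate pH 7. 6 hr, 37 C.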
TR SRC2 fluor cs: Total Fluorescence Counterscreen for Inhibitors of the Interaction of Thyroid Hormone Receptor and Steroid Receptor Coregulator 2; TRb/SRC2 Texas Red total fluorescence interference; AID 1479, 2009; Potency, µM (titrated, usually from 106 µM), without a hit: top-dose fluorescence change, negative = quenching; actives 0.29% (n = 280,000); active = well fitted curve in either direction with a large enough effect; inconclusive = small, poorly fitted or top-dose-only effect
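Human TRβ ligand-binding domain (0.6 uM) and Texas Red SRC2 peptide (20 nM) in Tris buffer with 1 uM T3 and 5% DMSO were incubated with pinned compound for 5 hr at ambient temperature. Total fluorescence was computed as S + 2P (555/632 nm).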
TRb SRC2 PPI: qHTS for Inhibitors of the Interaction of Thyroid Hormone Receptor and Steroid Receptor Coregulator 2; TRbeta-SRC2 peptide binding, fluorescence polarization; receptor liganded with 1 µM T3; Potency, µM (titrated, usually from 106 µM), without a hit: at the highest dose activity change, negative = inhibition, usual class: inhibitors; actives 0.065% (n = 280,000);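 note: plate controls were bound peptide for no effect and peptide without receptor for full effect; nearly all actives have a fitted effect of over 50% in size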
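Human TRb ligand-binding domain (0.6 uM) is mixed with 20 nM Texas Red SRC2 peptide and 1 uM T3; after compound addition and 5 hr at ambient temperature, polarization is measured and normalized to unbound and bound controls.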
GoLoco inh red: qHTS Assay for Inhibitors of RGS12 GoLoco Motif Activity (Red Fluorophore); Guanine nucleotide-binding protein G(i) subunit alpha-1 (Homo sapiens), P63096; Gai1:RGS12 GoLoco peptide FP, rhodamine, 10 min; Potency, µM (titrated, usually from 61.6 µM), for inactives: at the top dose activity, negative = inhibition, most hits filed as inhibitors; actives 0.44% (n = 230,000); AID 880, 2007; active = well fitted inhibition curve with a large enough effect, not every such curve was filed as active; inactive = no such curve, though single readings can be large or run the other way; note: nearly all actives have a fitted effect of over 30% in size
Target sequence (P63096 whole entry, looked up): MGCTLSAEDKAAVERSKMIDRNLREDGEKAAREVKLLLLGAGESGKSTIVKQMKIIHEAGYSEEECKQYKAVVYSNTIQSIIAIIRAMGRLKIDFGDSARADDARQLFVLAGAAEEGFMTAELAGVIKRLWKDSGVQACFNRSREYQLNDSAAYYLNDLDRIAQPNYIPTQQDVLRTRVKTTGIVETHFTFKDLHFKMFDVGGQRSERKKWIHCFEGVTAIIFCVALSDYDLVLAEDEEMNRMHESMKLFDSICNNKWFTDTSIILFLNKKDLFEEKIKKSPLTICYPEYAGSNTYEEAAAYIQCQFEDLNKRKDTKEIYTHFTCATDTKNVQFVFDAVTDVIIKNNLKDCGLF
Tau fluor counter: Counterscreen qHTS for Inhibitors of Tau Fibril Formation, Fluorescence Polarization | actives 0.93% (n = 280,000) | tau K18 P301L Alexa594 fluorescence, heparin fibrillization | AID 1463, 2008 | Potency, µM (highest dose often 57.7 µM), for the others: at the top dose activity change, negative = decrease; note: nearly all actives have a fitted effect of over 55% in size
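Human K18 P301L tau (15 uM unlabeled plus 0.24 uM Alexa 594-labeled, final) in 100 mM sodium acetate pH 7 was mixed with compound and 20 uM heparin and incubated 6 hr at 37 C.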
Tau ThT inhib: qHTS for Inhibitors of Tau Fibril Formation, Thioflavin T Binding | Microtubule-associated protein tau (Homo sapiens), P10636 | recombinant tau K18 P301L (four-repeat tau fragment), heparin-induced fibrillization, ThT fluorescence | Potency, µM (top dose mostly 57.4 µM), without a hit: at the highest dose activity, negative = inhibition, actives largely listed as inhibitors | actives 2.1% (n = 270,000); note: nearly all actives have a fitted effect of over 55% in size
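Aggregation was driven by heparin (20 uM final) acting on recombinant tau […] bearing P301L in 100 mM sodium acetate pH 7; fibrils were detected with Thioflavin T.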
Starred values were filed as active, the others as inactive; ? = inconclusive; / = no result shown; [ ] = remark or other dose. A selection: hits, their analogues and other compounds. The true share with any hit is near 3.1%. Unless noted, calls come from the whole dose curve; as a rule, active = well fitted curve in the direction sought with a large enough effect; inconclusive = small, poorly fitted or top-dose-only effect, or another doubt; inactive = no such curve, though single readings can be large; an effect the other way counts as inactive or inconclusive. Unless noted, % is set by controls: 0 for no effect and ±100 for the full control effect; potency is the fitted concentration of half-maximal effect.

SMILES | Tau FP inhib | TR SRC2 fluor cs | TRb SRC2 PPI | GoLoco inh red | Tau fluor counter | Tau ThT inhib
Cn1c(=O)c(-c2ccc(Cl)cc2)nc2cnc(N3CCNCC3)nc21 | / | / | / | -9% | / | /
O=S(=O)(/N=C(/Sc1ccccc1)c1ccccc1)c1ccccc1 | ? | 2% | -2% | 7% | -10% | ?
CCOc1cc(CNc2ccc(N3CCN(C(C)=O)CC3)cc2)cc(Br)c1OC | -8% | -4% | 0% | -2% | ? | ?
CC(=O)Nc1cccc(-c2csc(Nc3ccc(C)cn3)n2)c1 | 14% | -7% | -9% | 14% | 14µM*[quencher] | ?
C[C@@H](CCC(=O)O)C(=O)O | / | / | / | -5%[14.2 µM] | / | /
C#CCSc1nc2sc3c(c2c(=O)n1-c1cccc(OC)c1)CCN(C(C)=O)C3 | ? | -33% | 5% | / | -8% | 25µM*
O=C(CSc1nc(-c2ccccc2)c(-c2ccccc2)[nH]1)Nc1nccs1 | 2% | -3% | -12% | 10% | 14µM*[quencher] | ?
COc1cccc(C(c2c(O)nc(SC)n(C)c2=O)c2c(O)nc(SC)n(C)c2=O)c1 | ? | 0% | 0% | -14% | -17% | 13µM*
COc1ccc(Nc2nc(C)c(-c3ccccc3)s2)cc1 | 7% | -1% | -2% | 8% | 8.9µM*[quencher] | 5.6µM*
O=C(NCc1cccs1)C1CCN(C(=O)N2CCOc3ccc(Cl)cc32)CC1 | -1% | 4% | -8% | / | -3% | -18%
COc1ccccc1N(C)S(=O)(=O)c1ccc(C(=O)OCC(=O)N2CCC2)cc1 | -2% | -2% | -2% | 2% | -10% | -5%
CC12CCC(C[N+](C)(C)C1)C2(C)C (stereo not drawn) | -9% | -2% | 8% | 8.9µM* | -8% | -11%
Cc1cc(N=Nc2ccc(Cl)cc2)cc(CN2CCCC2)c1O | ? | -3% | -4% | 5% | ? | 28µM*
Cc1cc(C)nc(SCC(=O)N/N=C/c2cccn2-c2ccc(O)cc2)n1 | 10% | -6% | -2% | 3.2µM* | -17% | -9%
OCCN1CC(O)C(O)C(O)C1CO (stereo not drawn) | -7% | -3% | 0% | -6% | -7% | -5%
CCOC(=O)c1noc2ncn(CC(=O)O)c(=O)c12 | -4% | -1% | 0% | / | 2% | 5%
C[N+](C)(C)/N=C\c1ccc(O)c(O)c1 | / | / | / | -20%[14.2 µM] | / | /
CCN1CCN(c2cc(C)c3cc(NC(=O)Cc4ccccc4OC)ccc3n2)CC1 | ? | -1% | 0% | -3% | -4% | -9%
COC(=O)c1cccc(Nc2cc(C)nc(-c3ccccc3O)n2)c1 | 11µM* | -4% | -2% | -2% | ? | ?
COC(=O)c1c(NC(=O)c2nc3ccccc3s2)sc2c1CCN(C(C)=O)C2 | -5% | -14% | 6% | 20% | -23% | 16µM*
CCCCn1c(NC(=O)c2ccc(Br)o2)c(S(=O)(=O)c2ccccc2)c2nc3ccccc3nc21 | ? | 1% | ? | -2% | -27% | 18µM*
Cc1cc(NC(=O)C2CC(c3c(F)cccc3Cl)=NO2)n(-c2ccccc2)n1 (stereo not drawn) | 0% | 0% | 5% | -10% | 2% | 4%
CC[n+]1c(/C=C/C=C/N(C(C)=O)c2ccccc2)sc2ccccc21 | ? | 16% | 6% | -177% | 8.9µM*[fluorescent] | 11µM*
Cc1nc(Cl)cc(CS(=O)(=O)c2ccc(Cl)cc2)n1 | 1% | 0% | 5% | -7% | 4% | -1%
CCOc1ccc(-c2cn3c(n2)sc2cc(C(=O)NCCC4=CCCCC4)ccc23)cc1 | -12% | 2µM*[quencher] | -11% | / | -6% | 5%
SMILES | Tau FP inhib | TR SRC2 fluor cs | TRb SRC2 PPI | GoLoco inh red | Tau fluor counter | Tau ThT inhib
COc1ccc2c(c1)-c1nc(NC(=O)c3ccccc3F)sc1CC2 | ? | ? | -4% | / | ? | ?
CN1/C(=C\C=C(/C#N)C(=O)Nc2ccc(Cl)cc2)C(C)(C)c2ccccc21 | -2% | -2% | -6% | 10% | -6% | ?
O=C(N/N=C/c1ccncc1)C1CC1(c1ccccc1)c1ccccc1 (stereo not drawn) | -7% | -3% | -12% | -1% | ? | ?
CCCCC(=O)Nc1nc(C)c(-c2csc(Nc3ccccc3OC)n2)s1 | 13% | -3% | -8% | 7% | 16µM*[quencher] | ?
Cc1cc(C)n2cc(CSc3nc4ccccc4[nH]3)nc2n1 | -2% | -2% | -1% | 6% | -8% | ?
COc1ccc(NS(=O)(=O)c2ccc3[nH]c(=O)ccc3c2)cc1OC | -18% | 1% | -5% | / | 8.9µM*[quencher] | ?
O=C(NC1(O)C(=O)c2ccccc2C1=O)c1c(Cl)cccc1Cl | ? | 2% | -18% | -2% | -6% | /
COc1ccc2oc(-c3ccccc3[N+](=O)[O-])cc(=O)c2c1 | -14% | 0% | 2% | -3% | -15% | -5%
Cc1ccccc1CSCc1nc2ccccc2[nH]1 | -4% | 1.1µM*[quencher] | -15%[53 µM] | 17% | -8% | -1%
C=CCSc1nnc2nc3c(nn12)c1cc(C)ccc1n3CC=C | 3% | 0% | 3% | -22% | -5% | 28µM*
O=C(O)/C(=C\c1ccc(-c2ccc(F)cc2)o1)c1ccccc1 | -3% | -1% | 3% | 13% | -8% | ?
Cc1ccc(Cn2ccc(NC(=O)c3nn(C)cc3Cl)n2)cc1 | 6% | -2% | 2% | 8% | -4% | -9%
CN(C)c1ccc(CNC(=O)c2cnc3sc(N4CCCC4)nn3c2=O)cc1 | 6% | -20% | -1% | / | 1% | 2%
N#C/C(=C/c1ccc([N+](=O)[O-])cc1)C(N)=O | -5% | -2% | 3% | 9% | -12% | ?
O=C(N/N=C/c1c[nH]c2ccccc12)c1cc(-c2cccc3ccccc23)n[nH]1 | 4% | -7% | -5% | 3% | 10µM*[quencher] | ?
Cc1ccc(-c2nc3ccccc3nc2NN)cc1 | -3% | -1% | 1% | 18% | -26% | ?
CCCNC(=O)Cn1sc2nc(C)cc(C)c2c1=O | 16µM* | 0% | -2% | 7.9µM* | -23% | /

Screens from PubChem BioAssay.
